In PubChem BioAssay AID1508600 (Functional Genomics Laboratory (NCATS/FGL), 2020):
In all, about 53,000 sequences went through this assay and about 3,700 (7%) were called active.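 Rule for the calls: active = gene knockdowns whose robust z-score for IL-1 alpha signal is at least 2 or at most -2, so actives lie on both sides; inactive = the rest.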 This excerpt belongs to a sample that is enriched for actives.

Test: Components of the Cytosolic LPS Sensing Pathway: Gene Identification via Genome-wide siRNA Screen;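 note: robust z of the log signal after scaling to non-targeting control siRNA wells of the plate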
Conditions: RAW264.7 macrophages, IL-1a HTRF, actives lie on both sides, screened at 100 nM (by protocol), cells primed 5 h with Pam3CSK4 first
Summary of the method: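 Supernatant IL-1a by HTRF from RAW264.7 cells primed with Pam3CSK4 (5 hours) and transfected with LipidA (24 hour) after 48h siRNA knockdown at 100 nM; cell viability checked with CellTiter-Glo.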

z-score, active:
GGUUAUCAUGAGGCCUUGGTT against Olfr1339 -2.38
GGUGAAGGUGCCUUCCAAATT against Il27ra 2.91
GGCAUCGUCACCAAACUGUTT against Fgf11 -2.51
GGUUGUAACAAACAUACUCTT against Sstr4 2.99
CCAAUGAUUUCCUGCUAAATT against Lst1 3.21
CCCACUGGUGUACGUGAUCTT against Bdkrb2 2.21
CCAGCCGUAUUACAACUACTT against Bpnt1 2.12
GGAACACAAUAGUACAUACTT against Slc2a4 3.98
GUUGUGCAAUCAACAAGGUTT against Fam98c 2.05
CCCUGCUAUCAGCAUCACATT against Hacd3 -3.09
CCAAGAGCUGAAACAAGAATT against Ankrd12 -2.01
CCAAGGGAAGAUUCAAAUUTT against Abcc8 2.29
GCAAGUCCUACAAUACAACTT against Tk1 5.5
CGACGAGGAAUAACCUCUCTT against Myh6 2.05
GGUGAAAGUACUGAGGAAGTT against Rlim 2.45
GCUCUCAGAUGACAUCACUTT against Supt5 -2.43
CCCAGCACAUGCUAUCUCUTT against Zbtb21 -2.6
GCUGGAAUACGUUGAUAUATT against Kcnab3 3.68
GGUUGCUGGAUGUCAUCUCTT against Hpn -2.05
CCAGAAUGGCGGGUAUUUGTT against Fbln5 2.14
CCAGCAAUGUACCAGUUCATT against Micos13 -2.02
GAGUGGUUUCUAAUUCGUATT against A830031A19Rik 2.56

z-score, inactive:
GCCUACAAUCGAGACAGUUTT against Sgca 1.15
CCGAUAAAAGAUGACCUCATT against D17H6S56E-5 -0.241
GGUUUUAUGAGAAAGCAGATT against Ogfod1 0.0298
CUCCUCAGUCAACAAGAACTT against Hoxc11 0.176
GGUGCUGUGUGAGCUUUCATT against Zfp85os -1.47
GUUUCUCGAAGAGCAUCCUTT against Cyb5a 0.732
CCAUUUUUGCUCAAUUUGCTT against Eif1ax -0.943
CCAUCACUACACGAAAUUGTT against Fgf12 0.176
CGCACAUGUAGUUAAUAAATT against Iqcg -0.96
GGCUAUACCUUGGUAGAUATT against Parvg -1.19
CCUUGGAUGUAUUCAUAUATT against Prkar2a 0.255
GGAAGACAUCAAGAUGUAATT against Rp1l1 -1.28
GGUGUGGGUGACAAGGUUATT against Tymp 0.153
CCUGGUGCUUCGUAAUUACTT against Cyp11a1 -1.03
GCAUUGUGAAUAUUCAGAUTT against Cers4 0.623
GGGAGUUGGUGGAAUGCUUTT against Ech1 -0.221
CGGACAAGAUAGUAUUCUUTT against Atp2b1 -1.06
GGUCUCCAUAAGUGUCAGCTT against Cntfr -0.407
GGAAAGAAAAACGUAGGCGTT against 4933402J07Rik -1.16
GCAAAGUCCAGUGAACAACTT against Gtse1 -1.15
GGAGAUACCGGGAAUCCAATT against Rpl19 0.146
GCACCAUGAAUUCUAUUGCTT against Kcnmb1 -0.24
GGUGAACUUGUGUCUCACUTT against Tango2 0.0582
GGUACAGCUUAUGGAUUAATT against Pdgfra -0.193
CCGUUUAUUUAUCAGCUGGTT against Spsb4 -1.18
GCCUAUACAACCCUAUUGUTT against Kazn -0.879
GCCUUUGAUAAAAGUCCGGTT against Saxo2 -0.93
GGAUUUUGCUGUUUUGGAATT against Dsc1 0.41
GCAGUCGAUGUCAAGGUUATT against Plekhf2 0.473
CCAUUAGCAAUGUGCUUCUTT against Unc13a 0.268
GGUCAAUAUUGGCUUAUGUTT against Tmem42 -1.43
GCAAAGGACCUAAUUUAUUTT against Ehd4 1.13
GGACUUUUCUGCUAUUUACTT against Kcnh2 -0.471
CCAAGGUACUACUGGGAGATT against Sval3 0.268
CGAUUCAUUCAGUUUGUAATT against Terb1 -0.631
GGACGAACUCAUCAACAGUTT against Gtf2ird1 -0.00436
GCUCAUGAUCAUAUCAUGATT against 1810055G02Rik 0.647
GGAUCUAAGGAAGUUUCUGTT against Gfpt2 0.594
GGACUCUUUUUGUUCUUUGTT against Vgll2 -1.22
CAUUGUCAUUCUGCUGGCATT against Olfr1249 -0.0752
GGAGUUCUUGGUCUCUUUGTT against Fam214a -0.124
GGAGAAAGCUCAGCAUACATT against Usp3 -0.484
GGAACCUACCUCACCUUUGTT against Fscn3 -0.749
GGAAUUUGUGGAAACAGGATT against Tnfaip3 -0.441
GCAUUGGAACCAUGUGCUGTT against Prss46 -1.59
CCCAUGUAAGGAUGUGUCGTT against Frmd5 0.761
GGGUGUUGUGUCCUCUCAATT against Gckr 0.0744
CCUAUGUGCGUUCCAAGCATT against Eif5b -0.432
GGUCAACCUCAAAGUCUUUTT against Il17a 0.581
GGCUUCAAGCUAUUCAUGATT against Dgkb 0.126
GCGCAGCACAGGUUUUGAATT against Klf10 -0.217
GGACCAGAUUGCUAAUGAGTT against Fam13a -0.0932
GGAGACACUCGUCCUUUAUTT against Cyp20a1 -1.27
GCUCCUGUGAUUGAUGCAGTT against Dync1h1 0.528
CGUUUUACCACCGUGUGCUTT against Gfra1 -0.284
GGGAUAGCAAGACUUUCACTT against C5ar1 0.194
GGUCCUCUGGUUCAACAUUTT against Olfr638 -0.405
CCAAUGGAACAUUAAGUGATT against Psma1 -0.485
GGUGAUCUGGACCAAGAUGTT against Lcp1 -0.52
GGCUGGGAAAAAAAAAGAATT against Ifi205 0.704
CCAGACAUUUGAUAGCCAUTT against Fam241a -1.42
GGACUUGAAGAUGUACCAGTT against Il12a 0.427
AAUCUUGAGAGAUUUCUCCTT against Scd2 -0.047
GCCAGGAGUCCUUUAGGAATT against Tmem159 -0.184
CCCACCUAGGUUCAUCCCATT against Fat1 -1.4
GGAAGUCAACAAUGCAUUCTT against Olfr1451 -0.133
GGAUCUGAAGGAAUACUUUTT against Lmf1 1.69
CCUUUUUGAGGAAUUUGGATT against Scaf8 -0.0964
GGUACUUUUAUCUUAGCUATT against Paral1 0.0889
GGCAUGUGGAAAACCUCCUTT against Lrrc46 -0.413
CCGUUGCCUGAUAAGUUCUTT against Klf3 0.576
GCCCAAUAAAAUUGAAGGGTT against Pmis2 -0.163
GGUGUUAAGACUCAGCUCATT against Micall2 -1.49
CCUCAUCAAUCAGCCUAUGTT against Olfr1178 -1.83
CGGAAUGAUUCUGACUAAUTT against Mmp7 0.546
GGACAUCAUAUUCGUUUUCTT against C130026L21Rik 1.12
GGGUAUUGGUUUUAGAGCATT against Emd 0.37
CCGCAGUUGUCUUUCAAGATT against Dcaf1 0.724
GGAAAGAGGAAUCAAGAAATT against Slc23a2 -1
GCUGGACCUUCAUGUAAUATT against Pcsk1 -0.234
GGAGAAGAGUCAAGAGCUCTT against Vxn 0.103
GCCCUUAGCUGCAUGAAUUTT against Laptm4b -0.661
GCGGUAAGAACGUGGAACUTT against Tent5b 0.536
GGAAACAAGGGACUCUGUATT against Col4a4 0.906
GGUAUCUUCUCUUGGAAAATT against Tex12 -0.533
GGACUACGUAUUUUCCCUGTT against Cyc1 -0.39
